Measurements from PubChem BioAssay (NCATS).
Several values for one entry are separate records, joined by “and”; a condition that tells them apart may be missing. Equal entries are not always repeated. Results filed as inconclusive are left out. Activity calls are given as the source filed them. Calls come from the whole dose curve; as a rule, active = well fitted curve in the direction sought with a large enough effect; inconclusive = small, poorly fitted or top-dose-only effect, or another doubt; inactive = no such curve, though single readings can be large; an effect the other way counts as inactive or inconclusive.

Tests used:
[1] = Viability qHTS for spleen associated tyrosine kinase inhibitor (SYKi) naive MV4-11 cells (AID 1963823); settings: MV4-11 AML viability, CellTiter-Glo luminescence, 72 h; series mostly up to 45 µM; note: nearly all actives have a fitted effect of over 40% in size
Outline: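 Compounds were dispensed acoustically onto plates, MV4-11 cells (SYKi-naive) added at 500 per well, and plates incubated 72 hr at 37 C. CellTiter-Glo was added and luminescence measured after 10 min.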

[2] = Viability qHTS for spleen associated tyrosine kinase inhibitor (SYKi) drug resistant MV4-11 cells (AID 1963824); settings: SYKi-resistant MV4-11 viability, CellTiter-Glo, 72 h; series mostly up to 45 µM; note: nearly all actives have a fitted effect of over 35% in size
Outline: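 CellTiter-Glo luminescence, read 10 min after reagent addition, reports viability after a 72 hr compound exposure. Cells are an MV4-11 line made resistant to SYK inhibition, seeded at 500 per well onto compound-containing plates.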

[3] = Quantitative highthroughput screen to assess conditional lethalithy of NOMO1 cells grown in RPMI1640 with untreated serum (RPMI+s) (AID 1963876); settings: NOMO1 AML cells in RPMI+serum, CellTiter-Glo viability, 48 h; series mostly up to 45.8 µM; note: nearly all actives have a fitted effect of over 35% in size;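 for Viability: 100% = DMSO wells and 0% = empty wells without cells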
Outline: (§1)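 Each medium arm—HPLM with 10% dialyzed FBS, or RPMI1640 with 5 mM glucose and 10% untreated or dialyzed FBS—was screened against an 11-point, 3-fold compound titration for 48 h at 37 °C, with CellTiter-Glo luminescence as endpoint.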

[4] = Quantitative highthroughput screen to assess conditional lethalithy of NOMO1 cells grown in Human Plasma-Like Medium with dialyzed fetal bovine serum (HPLM+ds) (AID 1963878); settings: NOMO1 AML cells in HPLM+ds, CellTiter-Glo viability, 48 h; series mostly up to 45.8 µM; note: nearly all actives have a fitted effect of over 35% in size;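 for Viability: 100% = DMSO wells and 0% = empty wells on each plate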
Outline: as §1

[5] = Quantitative highthroughput screen to assess conditional lethalithy of P12 Ichikawa cells grown in Human Plasma-Like Medium with dialyzed fetal bovine serum (HPLM+ds) (AID 1963879); settings: ATP luminescence, 48 h; Potency: viability; series mostly up to 45.8 µM; note: nearly all actives have a fitted effect of over 35% in size
Outline: as §1

[6] = Quantitative highthroughput screen to assess conditional lethalithy of P12 Ichikawa cells grown in RPMI1640 with dialyzed fetal bovine serum (RPMI+ds) (AID 1963880); settings: ATP luminescence, 48 h; Potency: P12-Ichikawa viability; series mostly up to 45.8 µM; note: nearly all actives have a fitted effect of over 35% in size;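 for Viability: 100% = DMSO wells and 0% = empty wells on each plate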
Outline: as §1

[7] = Quantitative highthroughput screen to assess conditional lethalithy of P12 Ichikawa cells grown in RPMI1640 with untreated serum (RPMI+s) (AID 1963881); settings: ATP luminescence, 48 h; Potency: viability; series mostly up to 45.8 µM; note: nearly all actives have a fitted effect of over 35% in size;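 for Viability: 100% = DMSO wells and 0% = empty wells without cells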
Outline: as §1

[8] = Quantitative highthroughput screen to assess conditional lethalithy of SEM cells grown in RPMI1640 with unreated serum (RPMI+s) (AID 1963883); settings: SEM B-ALL cells, CellTiter-Glo viability, 48 h; series mostly up to 45.8 µM; note: nearly all actives have a fitted effect of over 35% in size;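 for Viability: 100% = DMSO wells and 0% = empty wells without cells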
Outline: as §1

[9] = Cellular viability qHTS for adrenocortical cancer (ACC) cell line SW-13 (AID 1963989); settings: SW-13 ACC cells viability, CellTiter-Glo, 48 h; activity (max response): active compounds read low; note: nearly all actives have a fitted effect of over 65% in size;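 for activity (max response): cells grown in serum-free medium with ITS supplement; % is set by controls: 0 for no effect and ±100 for the full control effect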
Outline: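 48 h treatment, SW-13 in ITS/DMEM serum-free; doses up to 46 uM; readout CellTiter-Glo luminescence; curve fit four-parameter logistic.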

[10] = Cellular viability qHTS for adrenocortical cancer (ACC) cell line NCI-H295R (AID 1963990); settings: CellTiter-Glo ATP luminescence, 48 h; series mostly up to 46.1 µM; note: nearly all actives have a fitted effect of over 60% in size
Outline: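 Compound titrations (up to 46 uM final) are applied to NCI-H295R cultures for 48 h at 37C. Viable cell number is estimated by CellTiter-Glo signal, normalised to DMSO and doxorubicin controls.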

[11] = Quantitative highthroughput screen to assess conditional lethalithy of NOMO1 cells grown in RPMI1640 with dialyzed fetal bovine serum (RPMI+ds) (AID 1963877); settings: NOMO1 in RPMI+dialyzed FBS viability, ATP luminescence, 48 h; series mostly up to 45.8 µM; note: nearly all actives have a fitted effect of over 30% in size;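 for Viability: 100% = DMSO control wells and 0% = empty wells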
Outline: as §1

[12] = Quantitative highthroughput screen to assess conditional lethalithy of SEM cells grown in Human Plasma-Like Medium with dialyzed fetal bovine serum (HPLM+ds) (AID 1963882); settings: SEM B-ALL cells in HPLM+ds, CellTiter-Glo viability, 48 h; series mostly up to 45.8 µM; note: nearly all actives have a fitted effect of over 35% in size
Outline: as §1

[13] = Quantitative highthroughput screen to assess conditional lethalithy of SEM cells grown in RPMI1640 with dialyzed fetal bovine serum (RPMI+ds) (AID 1963884); settings: SEM B-ALL cells, RPMI+dialyzed FBS, CellTiter-Glo viability, 48 h; series mostly up to 45.8 µM; note: nearly all actives have a fitted effect of over 35% in size;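 for Viability: 100% = DMSO control wells and 0% = empty wells without cells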
Outline: as §1
Potency is the fitted concentration of half-maximal effect.

COc1cc2c(cc1OC)[C@@H]1C(=O)c3ccc4c(c3O[C@@H]1CO2)C=CC(C)(C)O4
active: Potency [1] 103 nM and 93.4 nM | Potency [2] 146 nM and 166 nM | Potency [3] 23.5 µM | Potency [4] 20.9 µM | Potency [5] 18.7 µM | Potency [6] 18.7 µM | Potency [7] 6.62 µM | Potency [8] 2.64 µM | Potency [9] 0.178 µM | Potency [10] 20 µM

O=C(c1ccc(OCCN2CCCCC2)cc1)c1c(-c2ccc(O)cc2)sc2cc(O)ccc12
inactive: Potency [3] | Potency [11] | Potency [8]
active: Potency [1] 14.8 µM and 16.4 µM | Potency [2] 13.3 µM and 16.6 µM and 10.3 µM | Potency [9] 20.6 µM and 25.1 µM | Potency [10] 9.2 µM and 31.6 µM

CC(C)c1cnn2c(NCc3ccccc3)cc(NCCCCCCN)nc12
inactive: Potency [3] | Potency [11] | Potency [6] | Potency [7] | Potency [12] | Potency [8] | Potency [13]
active: Potency [1] 16600 nM | Potency [2] 14.8 µM

COc1ccc(OC)c(-c2nnc3ccc(-c4ccc(OC)c(O[C@@H]5CCOC5)c4)nn23)c1
inactive: Potency [3] | Potency [11] | Potency [5] | Potency [13]
active: Potency [1] 2630 nM | Potency [2] 2.95 µM | Potency [9] 5.01 µM | Potency [10] 0.501 µM

Nc1ncnc2ccccc12
inactive: Potency [1] | Potency [2] | Potency [3] | Potency [4] | Potency [5] | Potency [6] | Potency [7] | Potency [12] | Potency [8] | Potency [13] | activity (max response) [9] 12% | Potency [10]

COc1cc(F)c(F)c(Nc2ccc(I)cc2F)c1NS(=O)(=O)C1(C[C@H](O)CO)CC1
active: Potency [1] 332 nM | Potency [2] 0.525 µM | Potency [8] 20.9 µM | Potency [9] 14.1 µM | Potency [10] 20 µM
inactive: Potency [3] | Potency [11] | Potency [7]

CC1(C)CC(=O)c2c(C(F)(F)F)nn(-c3ccc(C(N)=O)c(NC4CCC(O)CC4)c3)c2C1 (centres undefined)
active: Potency [1] 20.9 nM | Potency [2] 0.0332 µM | Potency [3] 0.209 µM | Potency [4] 0.235 µM | Potency [5] 0.235 µM | Potency [6] 0.148 µM | Potency [7] 0.148 µM | Potency [12] 0.148 µM | Potency [8] 0.148 µM | Potency [13] 0.148 µM | Potency [9] 0.224 µM | Potency [10] 0.447 µM

c1cc(-c2cnn3cc(-c4ccc(OCCN5CCCCC5)cc4)cnc23)ccn1
inactive: Potency [3] | Potency [11] | Potency [6] | Potency [8] | Potency [13]
active: Potency [1] 20.6 nM | Potency [2] 20.6 nM and 20.9 nM | Potency [10] 12.6 µM

O=C(NCc1ccccc1)c1csc(Nc2ccncn2)n1
active: Potency [1] 4680 nM | Potency [2] 4.17 µM and 20.6 µM | Potency [3] 3.32 µM | Potency [11] 3.72 µM | Potency [6] 3.72 µM | Potency [7] 3.32 µM | Potency [12] 1.66 µM | Potency [8] 0.833 µM | Potency [13] 1.66 µM | Potency [9] 25.1 µM | Potency [10] 31.6 µM

O=C(c1ccc(Nc2nccc(-c3cc4ccccc4s3)n2)cc1)N1CCC(N2CCCC2)CC1
active: Potency [1] 920 nM and 468 nM | Potency [2] 1.64 µM and 731 nM | Potency [3] 26.4 µM | Potency [4] 13.2 µM | Potency [5] 18.7 µM | Potency [6] 16.6 µM | Potency [7] 23.5 µM | Potency [8] 9.35 µM | Potency [13] 9.35 µM | Potency [9] 6.31 µM | Potency [10] 5.62 µM

Cc1ccccc1C(=O)c1ccc(Nc2ccc(Br)cc2N)cc1Cl
inactive: Potency [3]
active: Potency [1] 11.8 µM and 13 µM | Potency [2] 16.6 µM and 18.4 µM | Potency [11] 20.9 µM | Potency [9] 31.6 µM | Potency [10] 31.6 µM

CCN1CCN(CC(=O)Nc2ccc(-c3cccc4c(=O)cc(N5CCOCC5)oc34)c3sc4ccccc4c23)CC1
active: Potency [1] 422 nM and 407 nM | Potency [2] 422 nM and 723 nM | Potency [3] 4.18 µM | Potency [11] 3.72 µM | Potency [8] 1.05 µM | Potency [13] 1.32 µM | Potency [9] 9 µM | Potency [10] 7.15 µM
inactive: Potency [5]

CC[N+](CC)(CC)CCOc1cccc(OCC[N+](CC)(CC)CC)c1OCC[N+](CC)(CC)CC
inactive: Potency [1] | Potency [2] | Potency [3] | Potency [11] | Potency [6] | Potency [7] | Potency [12] | Potency [8] | Potency [13] | activity (max response) [9] 11.3% and -11.4% | Potency [10]

NC1(Cc2ccc(Cl)cc2)CCN(c2ncnc3[nH]ccc23)CC1
active: Potency [1] 3720 nM | Potency [2] 5.25 µM | Potency [3] 10.5 µM | Potency [11] 9.35 µM | Potency [12] 6.62 µM | Potency [8] 5.26 µM | Potency [13] 7.43 µM

CC1=C[C@@H]2[C@@H]([C@@H](O)C[C@@]3(C)[C@H]2C[C@@H](C)[C@]3(O)C(=O)CO)[C@@]2(C)Cc3cnn(-c4ccccc4)c3C=C12
inactive: Potency [3] | Potency [11]
active: Potency [1] 731 nM | Potency [2] 1.03 µM | Potency [12] 0.0372 µM | Potency [13] 0.0526 µM | Potency [9] 22.4 µM | Potency [10] 8.91 µM

Cn1c(=O)c(-c2c(Cl)cccc2Cl)cc2cnc(Nc3cccc(C(=O)O)c3)nc21
inactive: Potency [3] | Potency [11] | Potency [7] | activity (max response) [9] -0.886% | Potency [10]
active: Potency [1] 662 nM | Potency [2] 0.259 µM | Potency [8] 14.8 µM

CC[C@@H]1C(=O)N(C)c2cnc(Nc3ccc(C(=O)NC4CCC(N5CCN(CC6CC6)CC5)CC4)cc3OC)nc2N1C(C)C (some centres undefined)
active: Potency [1] 20.6 nM | Potency [2] 23.1 nM and 9.2 nM and 16.6 nM | Potency [3] 0.0935 µM | Potency [11] 0.0743 µM | Potency [12] 0.0296 µM | Potency [8] 0.0833 µM | Potency [13] 0.059 µM | Potency [9] 0.0501 µM | Potency [10] 1.41 µM
